Tgondii IFNg = T. gondii growth inhibition under IFN-gamma; 69,000 tested, 3.8% active; activity change, negative = inhibition, % (no concentration beside the values); Toxoplasma gondii growth in IFN-gamma-treated host cells; hits give low values; AID 1259416; in the data active means activity change below about -70%, passing the limit was not always enough;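 further: host cells are HeLa cells infected with Toxoplasma gondii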
Each line names hits and unclear results; the compound was inactive in the other large screens; ! = not active in a repeat. Only a selection was taken, and hits are over-represented in it overall.

Cc1ccc(Nc2nc(C(=O)Nc3ccc(F)cc3C)nc3ccccc23)cc1	none
CCCCN(CCCC)c1ncnc2c1sc1nc3c(cc12)COC(C)(C)C3	Tgondii IFNg -103
COc1ccccc1NC(=O)CSc1nc2ccccc2n1CC(=O)N1CCOCC1	none
CCCCCCCCCCCCCCCCOP(=O)(O)OCC[N+](C)(C)C	none
Cc1c(Cc2c(Cl)cccc2Cl)c(=O)oc2cc(O)ccc12	Tgondii IFNg -70.8
COc1cccc(CNC(=O)c2c(O)c3cccnc3n(-c3ccc(F)cc3)c2=O)c1	none
COc1ccccc1N1CCN(CCCCNC(=O)c2ccc(-c3ccc(C(C)=O)cc3)cc2)CC1	none
CN1C[C@@H]2CCN(C(=O)NC3CCCC3)CC[C@H]2S1(=O)=O	none
Cc1noc(C2CCCCN2C(=O)c2cnn(Cc3ccccc3)c2)n1 (stereo unspecified)	none
CC(C)n1cnc2nnc3ccc(C(=O)N(C)Cc4ccccn4)cc3c21	none
C[C@H]1[C@H](C)CC[C@]2(C(=O)O)CC[C@]3(C)C(=CCC4[C@@]5(C)C[C@@H](O)[C@H](O)[C@@](C)(CO)C5[C@H](O)C[C@]43C)[C@H]12 (stereo partly specified)	none
Cc1ccc(-c2nc(C(=O)Nc3ccc4c(c3)OCCO4)c3n2CCCCC3)cc1	Tgondii IFNg -93.9
FCCN1CCC2(CC1)CC(NC1CCOCC1)c1ccccc1O2 (stereo unspecified)	none
COc1ccc(-c2nnc(-c3nc(Nc4ccc(Br)cc4)c4ccccc4n3)o2)cc1	none
Cc1ccc(NC(=O)CC(=O)NCCCn2ccnc2)cc1Cl	none
CSc1cccc(NC(=O)Cn2c(=O)cc(C(=O)N3CCOCC3)c3ccccc32)c1	none
Cn1c(=O)c(-c2nc(-c3ccc(Cl)cc3)no2)c(O)c2cc(F)ccc21	none
Cn1cc(CN2CCC3(CCC(OCCO)c4ccccc43)CC2)cn1 (stereo unspecified)	none
Cc1ccc(NS(=O)(=O)N(C)C)cc1C	none
CSc1nn(-c2c(Cl)cc(C(F)(F)F)cc2Cl)c(N)c1C#N	Tgondii IFNg -100.6
CCN1c2cc(C)ccc2-n2cccc2C12CCN(C(=O)c1ccc(OC)cc1)CC2	Tgondii IFNg -90
C[C@@H]1CC[C@]2(C(=O)O)CC[C@]3(C)C(=CCC4[C@@]5(C)CC[C@H](O)C(C)(C)C5CC[C@]43C)C2[C@H]1C (stereo partly specified)	none
NC(=O)c1cc2c(nc1N1C[C@@H]3[C@H](C1)[C@H]1CC[C@@H]3O1)CCC2	none
COC(=O)c1ccc(NC(=O)Nc2ccc(-c3nc(-c4ccc(C)cc4C)co3)cc2)cc1	none
O=C(Cc1ccc(F)cc1)NCCc1csc(-c2ccc(F)cc2)n1	none
CCN1c2cc(F)ccc2C(=O)NC12CCN(C(=O)c1ccc(OC)cc1OC)CC2	none
O=C1Cc2cc(N3CC(C(=O)O)CC3=O)ccc2N1 (stereo unspecified)	none
CC(NC(=O)c1cc2ccccc2[nH]1)C(=O)N1CCN(c2ccccn2)CC1 (stereo unspecified)	none
COCC(=O)N1CCc2c([nH]c3ccccc23)C1c1ccc(Cl)cc1 (stereo unspecified)	none
Cc1c(S(=O)(=O)C(C)C)c(N)n(Cc2ccc(Cl)cc2Cl)c1C	none
O=C(CN1CCCCC1)N1CCOC(CCCc2ccccc2)C1 (stereo unspecified)	none
COC(=O)[C@@]1(C)CCC[C@]2(C)c3ccc(O)c(C(C)C)c3CCC12 (stereo partly specified)	Tgondii IFNg -76
CC(C)(C)n1nc(-c2cccc3ccccc23)c2c(N)ncnc21	Tgondii IFNg -76!
C[C@H]1CN([C@@H](C)CO)S(=O)(=O)c2ccc(Br)cc2O[C@H]1CN(C)C(=O)Nc1ccccc1F	none
CCOC(=O)C1CCN(C(=O)c2ccc(-c3csc(C4CC4)n3)cc2)CC1	none
CCOc1ccccc1NC(=O)Cn1c(=O)cc(C(=O)N2CCCCC2)c2ccccc21	none
CCC(C)NC(=O)c1nc(-c2ccc(C)cc2)n2c1CCCCC2 (stereo unspecified)	Tgondii IFNg -92.1
Cc1nnc(-c2ccc3ccn(CC(=O)Nc4ncccc4C)c3c2)o1	none
C=CCOCC1CN(CCc2ccccc2)Cc2ccnn2C1 (stereo unspecified)	none
Oc1c(Cl)c2nc3ccccc3nc2c2ccccc12	Tgondii IFNg -105
CSc1ccc(C2c3[nH]c4ccccc4c3CCN2C(=O)c2ccc(Cl)cc2)cc1 (stereo unspecified)	none
Cc1nc(CN2CCC3(C2)CN(CC2CCOCC2)C3)cs1	none
Cc1ccccc1C(NS(=O)(=O)NCc1ccccc1)c1ccncc1 (stereo unspecified)	none
COc1cc(F)ccc1-c1c(-c2ccccc2)ncn1CCCO	none
Cc1oc(-c2cccc(C(F)(F)F)c2)nc1CN(C)Cc1cnc(N)nc1	none
Cc1cccc(CN(Cc2ccccc2)C(=O)c2ccc3nc(C(F)(F)F)[nH]c3c2)n1	none
CCCC(=O)Nc1ccc2c(c1)C(=O)N(C)C[C@@H](OC)[C@H](C)CN(Cc1cc(-c3ccccc3)on1)[C@H](C)CO2	Tgondii IFNg -81
Cc1cc(C)n(C)c(=O)c1C(=O)Nc1ccc(N2CCCCC2)c(F)c1	none
COc1ccc(-n2c(=O)c(C(=O)NCc3cccc(C)c3)c(O)c3cccnc32)cc1	none
CCN1C(=O)C(c2ccccc2)CC12CCN(c1ncccn1)CC2 (stereo unspecified)	none
COc1cc2nccc(Oc3ccc(NC(=O)C4(C(=O)Nc5ccc(F)cc5)CC4)cc3)c2cc1OC	Tgondii IFNg -90.8
COc1ccc(Cl)cc1NC(=O)COc1nc(C)nc2ccccc12	none
CCOC(=O)CCc1csc(N)n1	none
Cc1ncsc1CCN(C)Cc1cnc(N)nc1	none
Cc1cc(CNc2nccc(N3CCC(O)CC3)n2)c2[nH]c(C)c(C)c2c1	none
CCCCOc1ccc(C(=O)NCCc2sc(-c3cccc(F)c3)nc2C)cc1	Tgondii IFNg -94
CCn1c(C2CCN(Cc3coc4ccc(C)cc4c3=O)CC2)nn(C)c1=O	none
Cc1nnc(-c2ccccc2-c2ccc(-c3ccn[nH]3)cc2)o1	none
COc1ccc(C(=O)Cn2nnc(-c3ccccc3NC(=O)c3ccc(F)cc3)n2)cc1	none
COc1cccc(-n2c(=O)c(C(=O)NC3CCCCC3)c(O)c3cccnc32)c1	none
O=C(CN1C(=O)CCc2cc(S(=O)(=O)N3CCCC3)ccc21)Nc1ccc(Cl)cc1	none
CCN1c2cc(C)ccc2-n2cccc2C12CCN(S(=O)(=O)c1ccc(C)c(C)c1)CC2	Tgondii IFNg -112
CO[C@H]1CN(C)C(=O)c2cc(NC(=O)c3cnccn3)ccc2OC[C@@H](C)NC[C@H]1C	none
O=C(NC(=O)c1cnccc1C(F)(F)F)Nc1ccc(Cl)cc1Cl	none
c1ccc2c(c1)nc1c2ccc2[nH]onc21	none
Cc1nnc(Sc2nc(Sc3nnc(C)s3)nc(N3CCCCC3)n2)s1	Tgondii IFNg -84
CO[C@H]1CN(C)C(=O)c2cc(NC(=O)Nc3c(C)noc3C)ccc2OC[C@H](C)NC[C@H]1C	none

High-throughput results: PubChem BioAssay, Broad Institute
